Results reported in PubChem BioAssay AID1508622 (National Center for Advancing Translational Sciences (NCATS), 2021).
Calls of active or inactive are those of the source. The call rests on the fitted dose curve; in most records, active means well fitted activation curve with a large enough effect; inconclusive means small, poorly fitted or top-dose-only effect; inactive means no such curve, though single readings can be large or run the other way.

Experiment: Confirmatory qHTS for Identification of Small Molecule Activators of Huntingtin-Antisense Promoter Activity
Conditions: HEK293 HTT-AS promoter firefly luciferase reporter, 24 h; series mostly up to 57.5 µM; activity change, positive = activation: at the top concentration
How it was run: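 Activity normalized between vehicle control (0%) and zero RLU (-100%) from firefly luminescence (Dual-Glo). Compounds, up to 57.5 uM final, incubated 24 h at 37C on HEK293 reporter cells plated 24 h earlier.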

Activity change, positive = activation, inactive:
O=S(=O)(NCc1ccc(F)cc1)c1ccc(N2CCCCS2(=O)=O)cc1 -83.7%
COc1cccc(CNC(=O)c2ccc(-c3nc(COc4ccccc4)c(C)o3)cc2)c1 -27.9%
CCOc1ccc(CNC(=O)c2ccc3nc(Cc4ccc(OC)cc4)oc3c2)cc1OC -57.1%
COc1cc(C(=O)NCCSc2c(-c3ccccc3)[nH]c3ccccc23)cc(OC)c1OC -36.2%
COc1ccc(-c2cc(C)no2)cc1S(=O)(=O)N1CCN(c2ccccc2F)CC1 -43.3%
Cc1ccc(S(=O)(=O)N(CC(=O)NCCc2ccc(Cl)cc2)c2ccccc2C)cc1 -36.2%
COc1ccc(CNC(=O)c2oc3c(c2C)-c2nn(Cc4ccccc4Cl)cc2CC3)cc1 -26%
CCCCOc1cccc(C(=O)N(Cc2ccc(C)o2)c2ccccn2)c1 -96.2%
Cc1ccccc1OCc1ccc(-c2nc(C#N)c(NCc3cccnc3)o2)o1 -30.9%
COc1cccc(Cn2c(SCc3ccc(C(=O)N4CCC(C)CC4)cc3)nc3ccncc32)c1 -25.6%
O=C(Nc1ccc(OC(F)(F)F)cc1)C(NS(=O)(=O)c1cccc2nsnc12)c1ccccc1 (centres undefined) -22.1%
COc1ccc(S(=O)(=O)N2CCC(C(=O)Nc3ccc(Oc4ccccc4)cc3)CC2)cc1OC -27.8%
Cc1cccc(-n2nc(C)c(C(=O)Nc3cc(C)ccc3C)c2-n2cccc2)c1 -22.1%
O=C(C1CCC(CNS(=O)(=O)c2cccs2)CC1)N1CCN(c2ccc(Cl)cc2)CC1 (centres undefined) -53.1%
COc1ccc(-c2noc(C(C)NC(=O)c3ccco3)n2)cc1 (centres undefined) -28.4%
Cc1cc(NC(=O)CCc2nc3cccnc3n2-c2ccccc2)ccc1Br -26.5%
COc1cc(OC)c(C2C=C(c3ccc(C)cc3)Nc3c(C(=O)Nc4ccccc4)cnn32)cc1OC (centres undefined) 0.432%
Cc1ccc(Cn2c(=O)c3ccccc3n3c(-c4cccc(O)c4)nnc23)cc1 -25.1%
COc1ccc(Cl)cc1Nc1sc(C(=O)c2ccccc2)c(N)c1C(=O)Nc1ccccc1 -4.99%
COc1ccccc1C1CC(=O)NC(C)=C1C(=O)OC1CCCCCC1 (centres undefined) -27.7%
Cc1cc(N2CCC(C)CC2)nc2ccc(NC(=O)CCC(=O)N3CCN(c4cccc(C(F)(F)F)c4)CC3)cc12 -18.5%
O=C(CCn1cnc2onc(-c3ccc(F)cc3)c2c1=O)Nc1ccc(F)c(Cl)c1 -93.5%
COc1ccc(NS(=O)(=O)c2ccc(N3CCCCS3(=O)=O)cc2)cc1Cl -94%
Cc1ccc(C2=CC(c3ccc(Cl)cc3)n3nc(-c4ccc(C)cc4)nc3N2)cc1 (centres undefined) -3.5%
COc1ccc(C2c3c(-c4c(C)cc(C)cc4O)n[nH]c3C(=O)N2Cc2ccco2)cc1 (centres undefined) -38.1%
CCOC(=O)C1=C(CN2CCN(c3ccccc3F)CC2)NC(=O)NC1c1ccc(OC)cc1 (centres undefined) -66.6%
COc1cccc(C(=O)NC(c2ccc(Cl)cc2)c2cc(Cl)c3cccnc3c2O)c1 (centres undefined) -28.6%
CCOC(=O)c1cc2c(=O)n3ccccc3nc2n(CC2CCCO2)c1=NC(=O)c1cc(C)cc(C)c1 (centres undefined) -45.7%
Cc1ccc(C)c(N2CCN(S(=O)(=O)c3cc(C(=O)Nc4ccccc4C(F)(F)F)ccc3F)CC2)c1 -30.8%
CCc1ccc(NS(=O)(=O)c2c(C)nc3sc(CC)nn3c2=O)cc1 -21.7%
Cc1c(NS(C)(=O)=O)cccc1-c1nc2ccccc2s1 -34.9%
COCCNc1nc(NCc2cccc(Cl)c2)c2cnn(C)c2n1 -37.8%
Cc1cccc(-n2c(-c3ccco3)nc3c(cnn3-c3ccccc3C)c2=O)c1 -11.9%
COc1cc(OC)c(N(C)C(=O)c2cn(C3CCCC3)c(=O)c3c2c2ccccc2n3C)cc1Cl -45%
COc1cc(NC(=O)c2cc3c(s2)-c2ccccc2OC3)cc(OC)c1OC -24%
O=C(Nc1cc(Cl)cc(Cl)c1)c1ccc(F)c(S(=O)(=O)N2CCCC2)c1 -45.6%
COc1cc(NC(=O)Cn2nc(C(F)(F)F)c3c2CCC3)cc(OC)c1OC -42.7%
COc1ccc(CC(=O)Nc2ccc(-c3nc4ccccc4s3)cc2Cl)cc1OC -32.9%
COc1cccc(NC(=O)/C(C#N)=C\c2cn(Cc3ccc(C)cc3)c3ccccc23)c1 -35.9%
